Source: PubChem
This is a sample that favours compounds with a hit; in the whole collection about 3.7% have one here.
miR-21 act = qHTS Assay for Modulators of miRNAs and/orActivators of miR-21; HeLa miR-21 FLuc reporter, luciferase, 48 h; 340,000 tested, under 10 active; Potency, µM (top dose mostly 38.3 µM), usual class: activators;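 further: miR-21 action dims this reporter so a rising signal means less miR-21 action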
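Luminescence from a firefly luciferase reporter carrying a miR-21 binding site downstream, stably expressed under a CMV promoter in HeLa cells that make miR-21 endogenously, reports miRNA modulation after 48 h compound exposure up to approximately 40uM final.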
Nrf2 block = Nrf2 qHTS screen for inhibitors; A549 ARE-Fluc reporter, luciferase luminescence, 18-24 h; Potency, µM (highest dose often 46 µM), most hits filed as inhibitors; actives 2.1% (n = 360,000); further: nearly all actives have a fitted effect of over 60% in size
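Nrf2 function is reported as luminescence of an ARE-controlled luciferase in A549 cells. Compounds were tested at several concentrations, and a CellTiter-Fluor read on the same wells flagged cytotoxicity.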
A549 viability = Nrf2 qHTS screen for inhibitors: counterscreen for cytotoxicity; actives 0.16% (n = 390,000); Potency, µM (doses to about 46 µM), actives largely listed as inhibitors; A549 ARE-Fluc cells, CellTiter-Fluor viability, 18-24 h
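A549 ARE_Fluc cells in 5% FBS OPTI-MEM were exposed to compounds in concentration-response for 18-24 h at 37 deg C. Viability was read by CellTiter-Fluor fluorescence (Ex 405/Em 525) after 30 min, before the luciferase read.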
IL-2 act = qHTS of IL-2 Activators; activation, % (series mostly up to about 46 µM); IL-2 activation reporter assay, cell-based qHTS; stimulated with anti-CD3/CD4/CD28 beads; in transgenic mouse T cells; actives 0.065% (n = 360,000); in the data active means activation above about 50%; inconclusive means mostly about 30% to 49%
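Quantitative HTS in unstimulated transgenic mouse T cells, with memory T cells as non-tolerant control and PMA/ionomycin as tolerance-bypass control. Compound pretreatment lasted 60 minutes before 18 h bead stimulation; EGFP/DsRed fluorescence read.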
ClpP mod = qHTS Assay for Activators of ClpP; AID 651965, 2013; actives 1.9% (n = 340,000); ATP-dependent Clp protease proteolytic subunit (Bacillus subtilis (strain 168)), P80244; purified B. subtilis ClpP, FRET peptide cleavage, 20 min; Potency, µM (titrated, usually from 57.5 µM); active means well fitted falling curve with a large enough effect; inconclusive means small, poorly fitted or top-dose-only effect; inactive means no such curve, though single readings can be large or run the other way; further: the source files actives as falling curves though it sought activators and does not explain the sign; nearly all actives have a fitted effect of over 65% in size
Target sequence (P80244 whole entry, looked up): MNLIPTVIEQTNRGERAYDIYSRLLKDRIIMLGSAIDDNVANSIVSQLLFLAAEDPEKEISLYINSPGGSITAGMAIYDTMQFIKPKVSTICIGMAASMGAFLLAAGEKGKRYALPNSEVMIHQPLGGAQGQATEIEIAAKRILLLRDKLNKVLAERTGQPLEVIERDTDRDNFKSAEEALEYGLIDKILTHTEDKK
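FRET quenching reversal measured ClpP activation: 10 microg/mL B. subtilis ClpP at pH 8 with the FRET-FV decapeptide, read at 430 nm after 320 nm excitation. The 20-min minus 0-min signal was scaled between DMSO/no-enzyme wells and ADEP (5.8 microM final).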
Nrf2 ARE act = qHTS of Nrf2 Activators; AREc32 ARE-luciferase reporter (MCF7-derived line), luminescence, 24 h; Potency, µM (highest dose often 46.1 µM), hits mostly activators; actives 0.31% (n = 410,000); further: nearly all actives have a fitted effect of over 65% in size
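Luciferase luminescence (Steady-Glo, 30 min at room temperature) served as the read-out of ARE activation in AREc32 cells treated with compounds for 24 hr at 37 deg C.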
ClpP validation = qHTS Assay for Activators of ClpP: Hit Validation of Inhibitors; shares compounds with ClpP mod; purified B. subtilis ClpP, FRET-FV substrate cleavage, 20 min; Potency, µM (top dose mostly 57.5 µM), hits mostly inhibitors; actives 40% (n = 470); further: nearly all actives have a fitted effect of over 70% in size
Of the large screens only hits and unclear results are named; the others gave an inactive call (follow-up assays come after a bar, where shown). Unless noted, the call rests on the fitted dose curve; in most records, active means well fitted curve in the direction sought with a large enough effect; inconclusive means small, poorly fitted or top-dose-only effect, or another doubt; inactive means no such curve, though single readings can be large; an effect the other way counts as inactive or inconclusive.

O=C(Cn1c(=O)oc2cc(S(=O)(=O)N3CCCCCC3)ccc21)NCc1ccccc1Cl	none (no result: Nrf2 block, IL-2 act)
CCC(C)NC(=O)c1cc2cc3ccc(OC)cc3nc2s1 (stereo unspecified)	Nrf2 block inconclusive, ClpP mod 10µM | ClpP validation 14µM
Cc1cc(-c2ccc(Cl)cc2)oc(=O)c1NC(=O)c1ccccc1	ClpP mod inconclusive
CCCc1c2ccccc2nc2ccccc12	ClpP mod 7.1µM | ClpP validation 19µM
Cc1nnc(NC(=O)c2oc3c(ccc4ccccc43)c2C)s1	ClpP mod 8.9µM | ClpP validation 31µM
CC1CC(C(F)(F)F)n2nc(C(=O)O)cc2N1 (stereo unspecified)	Nrf2 block inconclusive
COc1nc(Nc2ccc(-c3nc4ccccc4o3)cc2)nc(N2CCOCC2)n1	ClpP mod 8.9µM (no result: miR-21 act) | ClpP validation 19µM
O=C(NCCCN1CCCCC1)c1ccc2c(c1)NC(=O)c1ccccc1S2	none
COc1ccccc1C(=O)Nc1ccc(-c2nc3ccccc3s2)c(C)c1	ClpP mod 2µM (no result: Nrf2 block, IL-2 act) | ClpP validation inactive
CCN(CC)CCNC(=O)c1ccc(NC(=O)c2cc(-c3ccco3)nc3ccccc23)cc1	Nrf2 block inconclusive
CC(C)c1ccc(Nc2ncnc3c2c(-c2ccccc2)cn3-c2ccccc2)cc1	ClpP mod 2.5µM (no result: Nrf2 block, IL-2 act) | ClpP validation 24µM
Nc1nc2nc(-c3ccc(OCc4ccccc4)cc3)cc(C(F)(F)F)n2n1	ClpP mod 7.08µM (no result: A549 viability) | ClpP validation 17.2µM
COc1ccccc1NC(=O)C1=C(C)Nc2nc(SCC(=O)c3ccc(C)cc3)nn2C1c1ccc(F)cc1 (stereo unspecified)	none (no result: Nrf2 block, IL-2 act)
O=C(Cc1ccc(OCCc2ccccc2)cc1)NO	none (no result: miR-21 act, Nrf2 block, A549 viability, IL-2 act, Nrf2 ARE act)
CC(C)(C)NC(=O)C(c1ccc(-c2ccccc2)cc1)n1c(=O)c(-c2cc3ccccc3[nH]2)nc2ccccc21 (stereo unspecified)	none (no result: miR-21 act, Nrf2 block, A549 viability, Nrf2 ARE act) | ClpP validation inactive
COc1ccc(C2Nc3ccccc3C(=O)N2c2ccc(C)cc2)cc1Cn1cc([N+](=O)[O-])cn1 (stereo unspecified)	Nrf2 block inconclusive
CCOC(=O)c1cc2n(n1)C(C(F)(F)F)CC(C)N2 (stereo unspecified)	Nrf2 block inconclusive | ClpP validation inactive
Cc1cccc(S(=O)(=O)c2cn(Cc3ccccc3)c3cc(N4CCCCC4C)c(F)cc3c2=O)c1 (stereo unspecified)	none (no result: IL-2 act)
Cc1ccc(C)c(OCCCC(=O)NC2CCCCC2)c1	ClpP mod 3.16µM | ClpP validation inactive
CCc1ccc(NC(=O)c2sc3nc(C)cc(C)c3c2NC(=O)c2ccccc2OC)cc1	none (no result: IL-2 act) | ClpP validation 24µM
Cc1ccc2[nH]c3c(NCCN4CCOCC4)ncnc3c2c1	none
Cc1cc(C)n2nc(NCc3ccccc3)nc2n1	ClpP mod 10µM | ClpP validation 24.3µM
Cc1ccc(-c2cc(C(=O)NCc3ccccc3Cl)c3ccccc3n2)cc1C	ClpP mod 4.5µM (no result: Nrf2 block, IL-2 act) | ClpP validation 27µM
Cc1nc(N2CCCC2)ncc1C(=O)NCc1ccc(F)cc1	none (no result: Nrf2 block, IL-2 act)
CCOC(=O)c1c(C)oc2ncnc(N3CCN(c4ccccc4OC)CC3)c12	Nrf2 block inconclusive (no result: IL-2 act)
CCOC(=O)c1c(NC(=O)c2ccc(S(=O)(=O)N3CCC(C)CC3)cc2)sc2c1CCN(C)C2	none (no result: Nrf2 block, IL-2 act) | ClpP validation inconclusive
COc1ccccc1NC(=O)Cn1c2ccccc2c2nc3n(c(=O)c21)CCS3	ClpP mod 3.16µM | ClpP validation inconclusive
COc1ccc2c(c1)c1ncn(CCN3CCNCC3)c(=O)c1n2C	ClpP mod 2.2µM (no result: Nrf2 block) | ClpP validation 19µM
CC1CCN(c2nc3ccccc3nc2C(F)(F)F)CC1	Nrf2 block inconclusive (no result: IL-2 act)
CCc1ccc(-n2c(SCc3cccc(F)c3)nc3[nH]ncc3c2=O)cc1	none (no result: Nrf2 block, IL-2 act)
Cc1ccc(C2Nc3ccccc3-c3nc4ccccc4n32)o1 (stereo unspecified)	ClpP mod 0.71µM | ClpP validation 11µM
COc1ccc(-c2oc3ncn4nc(COc5ccc(Cl)cc5)nc4c3c2-c2ccc(OC)cc2)cc1	none (no result: IL-2 act) | ClpP validation inconclusive
CCOc1cc(C2NN=C(c3ccccc3)S2)ccc1OCc1ccccc1Cl (stereo unspecified)	Nrf2 block inconclusive, ClpP mod 3.55µM, Nrf2 ARE act inconclusive | ClpP validation inconclusive
CCn1cnc2c(Nc3cc(F)cc(F)c3)nc(C(=O)COc3c(F)c(F)cc(F)c3F)nc21	none (no result: miR-21 act, IL-2 act, ClpP mod, Nrf2 ARE act)
COc1cccc(OCc2cc(C(=O)N3CCCC3c3ccccn3)no2)c1 (stereo unspecified)	Nrf2 block inconclusive
CCC(C)NC(=O)c1cnn2c(C)c3c(nc12)CCCC3 (stereo unspecified)	ClpP mod 10µM (no result: Nrf2 block) | ClpP validation 21.7µM
CCOc1cccc2sc(NC(=O)c3ccc(S(=O)(=O)N4CCCCC4C)cc3)nc12 (stereo unspecified)	ClpP mod inconclusive (no result: Nrf2 block, IL-2 act)
Brc1cccc(-c2nnn3c2nc(NCc2ccc4c(c2)OCO4)c2ccccc23)c1	none (no result: IL-2 act) | ClpP validation inconclusive
COc1cccc(-c2cn3c(n2)sc2cc(C(=O)NC4CCCCCC4)ccc23)c1	ClpP mod 4µM (no result: IL-2 act) | ClpP validation 24µM
CCOc1ccc(CCNC(=O)c2cc(Nc3ccc(C)cc3C)nc3ccccc23)cc1OCC	none (no result: IL-2 act)
CCOC(=O)CSc1nc2ccc(NC(=O)COc3ccccc3C)cc2s1	none (no result: IL-2 act)
Cc1nc2ccc([N+](=O)[O-])cc2c(=O)n1Cc1ccccc1Br	none | ClpP validation inactive
CN1C(=O)C2(OCC(C)([N+](=O)[O-])CO2)c2ccccc21 (stereo unspecified)	none (no result: ClpP mod)
COc1cccc(-c2cn3c(n2)sc2cc(C(=O)NC4CCCCC4)ccc23)c1	ClpP mod inconclusive (no result: IL-2 act) | ClpP validation 24µM
COc1ccc(Nc2nc(N3CCN(S(C)(=O)=O)CC3)nc3ccccc23)c(OC)c1	none (no result: ClpP mod)
Cc1nc2ccc(-c3nc4ccccc4o3)cc2[nH]1	Nrf2 block inconclusive, ClpP mod 3.16µM | ClpP validation 15.3µM
CCc1cc2c(N3CCN(C(=O)c4ccco4)CC3)ncnc2s1	Nrf2 block inconclusive, ClpP mod 2.8µM | ClpP validation inactive
CCS(=O)(=O)Nc1c(C(=O)OC)[nH]c2ccccc12	none
Cc1cccc(CC(=O)Nc2ccc(C(=O)N3CCCCC3)cc2)c1	ClpP mod 3.2µM | ClpP validation inactive
